According to PubChem BioAssay (EPA / NIEHS):
Where a structure was tested more than once in an assay, its records may differ in their call. The source made the active and inactive calls. The calls were made as follows: active = hit-call score of the fitted dose curve at least 0.9, where 1 is the maximum; inactive = score below 0.9.

What was measured:
[1] = biological target: Transcription factor E2F1 (Homo sapiens) (UniProt Q01094); experiment: ATG_E2F_CIS: Attagene CIS-FACTORIAL HepG2 Assay for human E2F Transcription Factor 1 (AID 2282935); settings: HepG2 Attagene cis-reporter, E2F reporter RNA transcripts; actives raise or lower the signal
Chain of Transcription factor E2F1 (Homo sapiens) (Q01094 whole entry, looked up): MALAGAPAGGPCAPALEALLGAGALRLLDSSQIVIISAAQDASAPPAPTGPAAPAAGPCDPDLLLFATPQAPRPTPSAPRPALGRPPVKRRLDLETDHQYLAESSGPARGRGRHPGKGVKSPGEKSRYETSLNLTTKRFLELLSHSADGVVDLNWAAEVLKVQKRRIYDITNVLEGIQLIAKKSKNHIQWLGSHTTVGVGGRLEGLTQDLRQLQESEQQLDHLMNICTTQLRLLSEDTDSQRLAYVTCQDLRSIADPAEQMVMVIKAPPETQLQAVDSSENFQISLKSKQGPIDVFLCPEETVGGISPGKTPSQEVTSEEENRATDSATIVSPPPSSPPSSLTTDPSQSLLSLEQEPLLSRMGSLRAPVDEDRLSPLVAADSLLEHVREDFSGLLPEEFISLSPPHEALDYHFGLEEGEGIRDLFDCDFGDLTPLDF
Procedure, shortened: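 In this cis-factorial format, endogenous factor activity drives transfected reporters in HepG2; transcripts collected at 24 h are quantified by fluorescence after RT-PCR and capillary separation.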

[2] = ATG_E_Box_CIS: Attagene CIS-FACTORIAL HepG2 Assay for human Enhancer Box (E-box) (AID 2282936); settings: HepG2 E-box cis-reporter transcription, actives raise or lower the signal
Procedure, shortened: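 Measured 24 h post-dosing in HepG2 cells transfected with multiple cis-regulated reporter units, signal being reporter mRNA induction detected by fluorescent RT-PCR with capillary electrophoresis; gain or loss fitted against DMSO.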

[3] = ATG_M_61_CIS: Attagene CIS-FACTORIAL HepG2 Assay for M61 Transcription Factor (Internal Marker) (AID 2282937); settings: HepG2 Attagene CIS-FACTORIAL M61 internal marker reporter; actives raise or lower the signal
Procedure, shortened: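 Readout: fluorescent reporter mRNA fragments resolved by capillary electrophoresis after RT-PCR. Transiently transfected human HepG2 cells carried MRTU constructs reporting endogenous TF activity; 24 h chemical exposure; gain or loss of signal fitted relative to DMSO.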

[4] = ATG_EGR_CIS: Attagene CIS-FACTORIAL HepG2 Assay for human Early Growth Response 1 (EGR1) (AID 2282938); settings: HepG2 Attagene CIS-FACTORIAL EGR reporter mRNA; actives raise or lower the signal
Procedure, shortened: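 Read-out: fluorescent reporter-mRNA fragments resolved by capillary electrophoresis after RT-PCR, 24 h post-dose in transiently transfected HepG2. Endogenous transcription-factor activity reported via cis-element-regulated reporter units; gain or loss fitted relative to DMSO.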

[5] = ATG_M_19_CIS: Attagene CIS-FACTORIAL HepG2 Assay for M19 Transcription Factor (Internal Marker) (AID 2282939); settings: HepG2 Attagene CIS-FACTORIAL M19 internal marker reporter; actives raise or lower the signal
Procedure, shortened: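 Signals come from fluorescence of labelled reporter-specific PCR fragments resolved by capillary electrophoresis, following 24 h treatment of HepG2 cells transfected with cis-promoter reporter units; activity was fitted in both directions relative to DMSO.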

[6] = ATG_ERE_CIS: Attagene CIS-FACTORIAL HepG2 Assay for Estrogen Response Element (ERE) (AID 2282940); settings: HepG2 ERE cis-reporter, Attagene RNA transcript; actives raise or lower the signal
Procedure, shortened: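 Fluorescence of capillary-separated, FAM-labelled reporter cDNA fragments indicates reporter mRNA levels in HepG2 cells exposed to chemicals for 24 h. Transient transfection with cis-regulated units; data fitted in both directions against DMSO.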

[7] = ATG_Ets_CIS: Attagene CIS-FACTORIAL HepG2 Assay for human Erythroblast Transformation Specific (ETS) (AID 2282941); settings: HepG2 ETS cis-reporter transcription, actives raise or lower the signal
Procedure, shortened: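 Endogenous transcription factor activity read as reporter mRNA via RT-PCR and capillary electrophoresis, with gain or loss fitted bidirectionally against DMSO. Human HepG2 liver cells, transiently transfected CIS reporter constructs, 24 h exposure.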

[8] = ATG_FoxO_CIS: Attagene CIS-FACTORIAL HepG2 Assay for human Forkhead box O (FoxO) (AID 2282943); settings: HepG2 Attagene cis-reporter, FoxO element, mRNA; actives raise or lower the signal
Procedure, shortened: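 24 h chemical exposure, HepG2 with transient cis-MRTU transfection. RNA extraction, oligo(dT) RT, reporter-specific PCR, primer-extension labelling, HpaI digestion, CE fragment analysis; bidirectional fit, DMSO baseline.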

[9] = ATG_GATA_CIS: Attagene CIS-FACTORIAL HepG2 Assay for human GATA Binding Protein (AID 2282944); settings: HepG2 GATA cis-element reporter, Attagene multiplex mRNA; actives raise or lower the signal
Procedure, shortened: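 After transfecting HepG2 cells with multiple cis-regulated reporter units, chemicals are dosed for 24 h; isolated RNA undergoes RT-PCR and fluorescent labeling before capillary electrophoresis, with activity expressed against DMSO.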

[10] = ATG_GLI_CIS: Attagene CIS-FACTORIAL HepG2 Assay for human Zinc Finger Protein GLI1 (AID 2282945); settings: HepG2, Attagene cis-factorial reporter mRNA, GLI element; actives raise or lower the signal
Procedure, shortened: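 HepG2 cells transiently transfected with cis-promoter multiplexed reporter units report endogenous transcription factor activity. After 24 h chemical exposure, reporter mRNA was quantified by RT-PCR, 6-FAM labelling, HpaI digestion and capillary electrophoresis, with bidirectional fitting against DMSO.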

[11] = ATG_ISRE_CIS: Attagene CIS-FACTORIAL HepG2 Assay for human Interferon Regulatory Factor 1 (IRF1) binding to an Interferon-Stimulated Response Element (ISRE) (AID 2282948); settings: HepG2 ISRE cis-reporter (Attagene), mRNA transcription readout; actives raise or lower the signal
Procedure, shortened: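 Endogenous transcription factor activity read as reporter transcript abundance via RT-PCR and capillary electrophoresis. HepG2 cells transiently transfected, 24 h chemical exposure. Gain or loss fitted against DMSO baseline.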

[12] = ATG_M_32_CIS: Attagene CIS-FACTORIAL HepG2 Assay for M32 Transcription Factor (Internal Marker) (AID 2282949); settings: HepG2 Attagene cis-factorial M32 reporter, mRNA; actives raise or lower the signal;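 also: background control marker of the multiplexed CIS panel rather than a real target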
Procedure, shortened: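 Transient MRTU transfection of HepG2; 24 h compound treatment; TriZol RNA, oligo(dT) RT, reporter PCR, 6-FAM primer extension, HpaI cut, CE. Gain/loss of signal vs DMSO.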

[13] = ATG_M_06_CIS: Attagene CIS-FACTORIAL HepG2 Assay for M06 Transcription Factor (Internal Marker) (AID 2282950); settings: HepG2 Attagene CIS-FACTORIAL M06 internal marker reporter; actives raise or lower the signal
Procedure, shortened: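 HepG2 liver cells, 24 h exposure. Reporter transcripts from transfected cis-element constructs quantified by RT-PCR/capillary electrophoresis fluorescence. Bidirectional curve fit against DMSO.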

[14] = biological target: Hypoxia-inducible factor 1-alpha (Homo sapiens) (UniProt Q16665); experiment: ATG_HIF1a_CIS: Attagene CIS-FACTORIAL HepG2 Assay for human Hypoxia Inducible Factor 1 (HIF1A) (AID 2282951); settings: HepG2 Attagene cis-factorial HIF1a reporter transcription; actives raise or lower the signal
Chain of Hypoxia-inducible factor 1-alpha (Homo sapiens) (Q16665 whole entry, looked up): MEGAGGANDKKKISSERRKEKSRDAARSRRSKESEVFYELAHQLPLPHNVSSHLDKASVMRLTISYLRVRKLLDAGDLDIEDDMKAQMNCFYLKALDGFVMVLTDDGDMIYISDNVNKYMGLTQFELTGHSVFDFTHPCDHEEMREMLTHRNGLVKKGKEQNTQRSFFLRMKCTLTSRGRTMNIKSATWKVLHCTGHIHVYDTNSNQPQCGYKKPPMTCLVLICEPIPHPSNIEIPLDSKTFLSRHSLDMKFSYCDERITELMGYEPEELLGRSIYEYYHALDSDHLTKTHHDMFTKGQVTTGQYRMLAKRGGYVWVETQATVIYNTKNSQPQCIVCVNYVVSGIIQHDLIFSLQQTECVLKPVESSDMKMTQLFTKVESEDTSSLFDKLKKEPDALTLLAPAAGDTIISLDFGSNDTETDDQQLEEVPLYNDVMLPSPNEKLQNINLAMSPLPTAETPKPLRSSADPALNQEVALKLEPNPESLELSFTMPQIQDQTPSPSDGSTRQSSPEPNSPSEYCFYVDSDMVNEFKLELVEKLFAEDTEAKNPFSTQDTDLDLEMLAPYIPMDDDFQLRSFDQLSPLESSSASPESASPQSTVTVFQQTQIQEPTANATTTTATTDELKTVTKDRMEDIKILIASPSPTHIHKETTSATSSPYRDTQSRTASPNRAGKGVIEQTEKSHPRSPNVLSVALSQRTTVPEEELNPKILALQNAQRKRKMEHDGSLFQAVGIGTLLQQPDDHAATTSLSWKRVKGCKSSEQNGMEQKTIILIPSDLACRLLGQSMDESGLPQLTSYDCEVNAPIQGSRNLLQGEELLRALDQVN
Procedure, shortened: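 RT-PCR/capillary electrophoresis fluorescence readout of reporter transcripts from endogenous-TF-driven cis elements in transfected HepG2 cells, 24 h exposure; activity fitted in both directions against DMSO controls.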

[15] = biological target: Hepatocyte nuclear factor 6 (Homo sapiens) (UniProt Q9UBC0); experiment: ATG_HNF6_CIS: Attagene CIS-FACTORIAL HepG2 Assay for human Hepatocyte Nuclear Factor 6 (HNF6) (AID 2282952); settings: HepG2 Attagene cis-factorial HNF6 reporter transcription; actives raise or lower the signal
Chain of Hepatocyte nuclear factor 6 (Homo sapiens) (Q9UBC0 whole entry, looked up, the tested form may be a part): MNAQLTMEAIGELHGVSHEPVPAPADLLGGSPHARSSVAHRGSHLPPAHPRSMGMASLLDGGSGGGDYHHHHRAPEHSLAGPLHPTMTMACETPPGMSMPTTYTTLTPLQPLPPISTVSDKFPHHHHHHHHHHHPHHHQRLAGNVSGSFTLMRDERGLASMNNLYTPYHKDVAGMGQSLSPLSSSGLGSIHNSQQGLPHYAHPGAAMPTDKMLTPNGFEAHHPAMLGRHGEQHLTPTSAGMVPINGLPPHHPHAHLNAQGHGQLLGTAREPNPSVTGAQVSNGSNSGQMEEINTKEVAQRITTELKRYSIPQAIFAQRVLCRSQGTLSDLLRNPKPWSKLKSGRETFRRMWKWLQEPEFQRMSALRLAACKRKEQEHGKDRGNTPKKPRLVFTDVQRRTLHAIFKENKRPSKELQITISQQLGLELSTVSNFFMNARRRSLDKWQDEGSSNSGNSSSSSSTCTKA
Procedure, shortened: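 First, HepG2 cells were transfected with the multiplexed cis reporter library and dosed with chemical for 24 h. Next, RNA was reverse-transcribed, PCR-amplified and fluorescently labelled. Finally, HpaI-digested fragments were read by capillary electrophoresis.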

[16] = biological target: Heat shock factor protein 1 (Homo sapiens) (UniProt Q00613); experiment: ATG_HSE_CIS: Attagene CIS-FACTORIAL HepG2 Assay for human Heat Shock Transcription Factor 1 (HSE) (AID 2282953); settings: HepG2 HSE cis-reporter, Attagene RNA transcription; actives raise or lower the signal
Chain of Heat shock factor protein 1 (Homo sapiens) (Q00613 whole entry, looked up, the tested form may be a part): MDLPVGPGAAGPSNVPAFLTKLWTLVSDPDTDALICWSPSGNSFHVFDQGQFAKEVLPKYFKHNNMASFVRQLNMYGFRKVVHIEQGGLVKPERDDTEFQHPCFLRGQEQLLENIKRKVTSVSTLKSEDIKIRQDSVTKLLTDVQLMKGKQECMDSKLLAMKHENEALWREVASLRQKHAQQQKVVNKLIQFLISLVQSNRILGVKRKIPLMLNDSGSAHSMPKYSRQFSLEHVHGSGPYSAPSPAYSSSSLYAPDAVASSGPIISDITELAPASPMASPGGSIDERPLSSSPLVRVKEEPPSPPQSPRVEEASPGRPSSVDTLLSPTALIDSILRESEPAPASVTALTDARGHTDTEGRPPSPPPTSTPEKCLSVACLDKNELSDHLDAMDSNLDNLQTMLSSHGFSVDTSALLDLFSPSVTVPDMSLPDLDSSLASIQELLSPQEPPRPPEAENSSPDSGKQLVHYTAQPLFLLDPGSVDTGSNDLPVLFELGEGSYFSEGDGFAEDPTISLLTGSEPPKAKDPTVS
Procedure, shortened: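 Endogenous transcription factor activity captured via cis-promoter reporter units transfected into HepG2; treatment lasted 24 h. Fluorescence intensity of reporter fragments analysed with bidirectional curve fitting, DMSO baseline.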

[17] = ATG_MRE_CIS: Attagene CIS-FACTORIAL HepG2 Assay for human Metal Responsive Element (MRE) (AID 2282954); settings: HepG2 MRE cis-reporter transcription, Attagene multiplex; actives raise or lower the signal
Procedure, shortened: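 Readout: capillary electrophoresis of 6-FAM-labelled, HpaI-digested RT-PCR reporter products. System: HepG2 cells carrying transient multiplexed cis reporters, dosed 24 h. Analysis: bidirectional fit, DMSO baseline.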

[18] = biological target: Hepatocyte nuclear factor 3-beta (Homo sapiens) (UniProt Q9Y261); experiment: ATG_FoxA2_CIS: Attagene CIS-FACTORIAL HepG2 Assay for human Forkhead box A2 (FOXA2) (AID 2282942); settings: HepG2 cis-reporter transcription factor activity, 24 h; actives raise or lower the signal
Chain of Hepatocyte nuclear factor 3-beta (Homo sapiens) (Q9Y261 whole entry, looked up): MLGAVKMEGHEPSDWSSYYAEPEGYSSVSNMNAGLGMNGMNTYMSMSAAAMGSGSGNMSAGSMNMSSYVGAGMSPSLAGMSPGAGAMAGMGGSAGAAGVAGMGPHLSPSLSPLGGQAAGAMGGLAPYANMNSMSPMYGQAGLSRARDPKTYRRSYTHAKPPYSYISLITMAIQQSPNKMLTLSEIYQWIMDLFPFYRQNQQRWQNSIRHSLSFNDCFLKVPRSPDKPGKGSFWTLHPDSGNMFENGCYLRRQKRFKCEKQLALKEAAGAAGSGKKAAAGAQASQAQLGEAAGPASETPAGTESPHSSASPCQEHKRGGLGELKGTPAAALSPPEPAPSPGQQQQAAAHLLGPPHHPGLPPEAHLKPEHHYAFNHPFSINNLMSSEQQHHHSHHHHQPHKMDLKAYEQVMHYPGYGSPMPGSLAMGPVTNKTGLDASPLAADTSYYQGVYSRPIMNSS
Procedure, shortened: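 Readout: fluorescent reporter transcripts resolved by capillary electrophoresis after RT-PCR. Transiently transfected HepG2, 24 h compound exposure, endogenous TF activity at cis promoter elements. Gain or loss of signal fitted relative to DMSO.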

[19] = ATG_GRE_CIS: Attagene CIS-FACTORIAL HepG2 Assay for human Glucocorticoid Response Elements (GRE) (AID 2282947); settings: HepG2 GRE cis-reporter, Attagene multiplex mRNA; actives raise or lower the signal
Procedure, shortened: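 HepG2, transient cis-reporter transfection, 24 h. Reporter mRNA: RT-PCR then CE, fluorescence. Fit both directions vs DMSO.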

[20] = biological target: Bile acid receptor (Homo sapiens) (UniProt Q96RI1); experiment: ATG_IR1_CIS: Attagene CIS-FACTORIAL HepG2 Assay for human Nuclear Receptor Subfamily 1 Group H Member 4 (NR1H4), IR1 submotif (AID 2282946); settings: IR1 reporter transcription, actives raise or lower the signal
Chain of Bile acid receptor (Homo sapiens) (Q96RI1 whole entry, looked up): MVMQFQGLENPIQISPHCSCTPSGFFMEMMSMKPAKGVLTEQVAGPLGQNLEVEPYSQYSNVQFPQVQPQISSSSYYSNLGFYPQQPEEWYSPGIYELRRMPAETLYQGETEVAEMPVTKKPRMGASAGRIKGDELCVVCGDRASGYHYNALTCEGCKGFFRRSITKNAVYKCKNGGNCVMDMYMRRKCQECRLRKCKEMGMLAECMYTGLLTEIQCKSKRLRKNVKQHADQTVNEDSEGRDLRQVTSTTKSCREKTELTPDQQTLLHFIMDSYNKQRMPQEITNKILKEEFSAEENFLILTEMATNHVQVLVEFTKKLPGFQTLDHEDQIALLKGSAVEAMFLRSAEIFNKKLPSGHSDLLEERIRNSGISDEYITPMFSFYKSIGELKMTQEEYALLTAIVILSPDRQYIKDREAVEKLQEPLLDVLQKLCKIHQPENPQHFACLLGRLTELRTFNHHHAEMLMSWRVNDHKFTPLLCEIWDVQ
Procedure, shortened: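 Readout: reporter transcript levels by RT-PCR with fluorescent capillary electrophoresis, from HepG2 cells transiently transfected with multiplexed cis-regulated reporters and dosed 24 h. Gain- or loss-of-signal fitted versus DMSO negative control.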

O=[N+]([O-])c1ccc(O)cc1
outcome [1]: inactive
outcome [2]: inactive
outcome [3]: inactive
outcome [4]: inactive
outcome [5]: inactive
outcome [6]: inactive
outcome [7]: inactive
outcome [8]: inactive
outcome [9]: inactive
outcome [10]: inactive
outcome [11]: inactive
outcome [12]: inactive
outcome [13]: inactive
AC50 [14]: 151 µM (active)
outcome [14]: inactive
outcome [15]: inactive
outcome [16]: inactive
outcome [17]: inactive

Cc1cc(C)c(O)c(C)c1
outcome [1]: inactive
outcome [2]: inactive
outcome [3]: inactive
outcome [4]: inactive
outcome [5]: inactive
outcome [6]: inactive
outcome [7]: inactive
outcome [18]: inactive
outcome [8]: inactive
outcome [9]: inactive
outcome [10]: inactive
outcome [19]: inactive
outcome [11]: inactive
outcome [13]: inactive
outcome [14]: inactive
outcome [15]: inactive
outcome [16]: inactive
outcome [17]: inactive

CC(C)(C)c1cccc(C(C)(C)C)c1O
AC50 [1]: 188 µM (active)
outcome [2]: inactive
outcome [3]: inactive
outcome [4]: inactive
outcome [5]: inactive
outcome [6]: inactive
AC50 [7]: 166 µM (active)
outcome [18]: inactive
outcome [8]: inactive
outcome [9]: inactive
outcome [10]: inactive
outcome [12]: inactive
outcome [13]: inactive
AC50 [14]: 173 µM (active)
outcome [15]: inactive
outcome [16]: inactive
AC50 [17]: 158 µM (active)

Nc1cccc2c(N)cccc12
outcome [1]: inactive
outcome [2]: inactive
outcome [3]: inactive
outcome [4]: inactive
outcome [5]: inactive
outcome [6]: inactive
outcome [7]: inactive
outcome [8]: inactive
outcome [9]: inactive
outcome [10]: inactive
outcome [20]: inactive
outcome [19]: inactive
outcome [12]: inactive
outcome [13]: inactive
outcome [14]: inactive
outcome [15]: inactive
outcome [16]: inactive
outcome [17]: inactive

CC(=O)CC(C)(C)O
outcome [1]: inactive
outcome [2]: inactive
outcome [3]: inactive
outcome [4]: inactive
outcome [5]: inactive
outcome [6]: inactive
outcome [7]: inactive
outcome [18]: inactive
outcome [8]: inactive
outcome [9]: inactive
outcome [10]: inactive
outcome [13]: inactive
outcome [14]: inactive
outcome [15]: inactive
outcome [16]: inactive
outcome [17]: inactive

COc1cc(CCC(=O)CC(=O)CCc2ccc(O)c(OC)c2)ccc1O
outcome [1]: inactive
outcome [2]: inactive
outcome [3]: inactive
outcome [4]: inactive
outcome [5]: inactive
outcome [6]: inactive
outcome [7]: inactive
outcome [8]: inactive
outcome [9]: inactive
outcome [10]: inactive
outcome [20]: inactive
outcome [19]: inactive
outcome [11]: inactive
outcome [13]: inactive
outcome [14]: inactive
outcome [15]: inactive
outcome [16]: inactive
AC50 [17]: 76.4 µM (active)

CC(C)CCCCCCOC(=O)CCCCC(=O)OCCCCCCC(C)C
outcome [1]: inactive
outcome [2]: inactive
outcome [3]: inactive
outcome [4]: inactive
outcome [5]: inactive
outcome [6]: inactive
outcome [7]: inactive
outcome [8]: inactive
outcome [9]: inactive
outcome [10]: inactive
outcome [19]: inactive
outcome [11]: inactive
outcome [12]: inactive
outcome [13]: inactive
outcome [14]: inactive
outcome [15]: inactive
outcome [16]: inactive
outcome [17]: inactive
